# An excerpt weighted towards active compounds, which were near 2.4% of everything screened.
# D2 PAM-1 – D2 dopamine receptor (human) potentiation; P14416; HEK293 T-REx D2, calcium flux, EC20 dopamine potentiation; potentiation, % at 10 µM; hit rate 0.34% among 340,000; AID 485347;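 active = potentiation over 3 SD above the plate norm, cut at about 30% in these data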; also: 0% is about no effect
# Target sequence (P14416 whole entry, looked up): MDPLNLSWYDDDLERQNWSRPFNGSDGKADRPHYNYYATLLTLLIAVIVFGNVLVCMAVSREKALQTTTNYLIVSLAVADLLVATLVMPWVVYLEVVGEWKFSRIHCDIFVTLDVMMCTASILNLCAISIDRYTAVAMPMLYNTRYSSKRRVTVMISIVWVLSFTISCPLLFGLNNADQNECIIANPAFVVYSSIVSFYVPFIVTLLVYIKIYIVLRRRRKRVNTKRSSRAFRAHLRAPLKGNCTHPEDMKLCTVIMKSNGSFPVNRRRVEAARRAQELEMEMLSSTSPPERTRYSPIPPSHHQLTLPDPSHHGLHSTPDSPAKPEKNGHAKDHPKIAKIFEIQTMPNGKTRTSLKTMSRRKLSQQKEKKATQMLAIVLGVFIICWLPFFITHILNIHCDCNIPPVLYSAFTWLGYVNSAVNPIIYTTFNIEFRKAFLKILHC
#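 Cells plated with tetracycline inducer and held overnight at 30 C; calcium dye loaded 30–90 min at room temperature; baseline taken, compound added and read 180 s; EC20 dopamine then added and read 180 s.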
# D2 ag-1 – D2 dopamine receptor (human) agonism; P14416; HEK293 T-REx D2 cells, calcium flux agonist mode; activation, % at 2 µM; hit rate 0.53% among 340,000;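 active = activation over 3 SD above normal in the single-dose calcium agonist read, cut at about 30% in these data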; also: 0% is about no effect
#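 Agonism scored from kinetic calcium signal (1 read/sec, 180 s) following compound pin transfer, after a 10 s baseline. Cells: HEK293 Trex line expressing inducible D2 receptor coupled to calcium, dye-loaded after overnight culture at 30 C.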
# D2 PAM-2 – positive allosteric modulators of human D2 dopamine receptor; P14416; DiscoveRx D2 beta-arrestin cells, luminescence, 90 min; 100% = 57 uM dopamine signal; potentiation, % (test concentration not listed); hit rate 0.23% among 360,000; in the data active = potentiation above about 50%; inconclusive = mostly about 30% to 49%
#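 PathHunter beta-arrestin assay in DiscoveRx D2 cells. Compounds were added with an EC20 of dopamine (50 nM final) for 90 min at 37 deg C. Luminescence was read 1 h after detection reagent, with 57 uM dopamine as the EC100 control.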
# D2 ag-2 – activates the human D2 dopamine receptor. P14416. DiscoveRx PathHunter D2 beta-arrestin, luminescence, 90 min; 100% = 57 uM dopamine signal. activation, % (no concentration beside the values). hit rate 0.084% among 360,000. AID 624465; in the data active = activation above about 40%; inconclusive = between about 15% and that limit
#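 Agonist mode: compounds alone added to overnight-plated D2 PathHunter cells for 90 min at 37 C, with 57 uM final dopamine (EC100) defining full response. Beta-arrestin recruitment detected by chemiluminescent reagent, read after 1 h at ambient temperature.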
# D2 antagonist – D2 dopamine receptor (human) antagonism; P14416; HEK293 TREx D2 cells, calcium flux, dopamine EC80; inhibition, % at 10 µM; hit rate 2% among 340,000; in the data active = inhibition above about 30%; inactive = below that, where a call was filed; also: 0% is about no effect
#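 Dopamine at EC80 is the agonist stimulus; test compounds precede it by 180 s. Calcium flux read kinetically in a force-coupled, inducible HEK293 T-REx D2 cell line.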
# Starred values were filed as active, the others as inactive; ? = inconclusive; . = no result shown.
SMILES,D2 PAM-1,D2 ag-1,D2 PAM-2,D2 ag-2,D2 antagonist
Cn1c(=O)n(C)c2cc(CNCCc3ccc(F)cc3)ccc21,-10,2,.,.,.
CN1CCN(Cc2ccc(Br)s2)CC1,-22,-1,-24,3,13
COc1ccc(CN2CC=C(c3ccc(F)cc3)CC2)cc1Br,-32,0,-11,-1,63*
Cc1cc(-n2c(/C=C/c3cccs3)nc3ccccc3c2=O)ccc1Br,9,1,.,.,.
COc1ccc(Br)cc1CN1CCN(CCO)CC1,-23,0,-25,0,55*
O=C1Nc2ccccc2Sc2ccccc21,-1,0,-1,-3,2
Cc1cccc(-c2nn3c(=O)cc(CN4CCN(C(=O)COc5ccc(Cl)cc5)CC4)nc3s2)c1,-1,-1,.,.,.
O=C1NC(=O)N(c2ccccc2F)C(=O)/C1=C/c1ccc(Sc2nc3ccccc3[nH]2)o1,10,19,-6,-5,44*
COc1ccc(Br)cc1C1SCC(=O)Nc2c1c(C)nn2-c1ccccc1C (centres undefined),-5,.,.,.,.
O=c1[nH]c2ccccc2n1C1CCN(C(CCc2ccccc2)c2nnnn2-c2ccc3c(c2)OCCO3)CC1 (centres undefined),.,.,58*,11,.
COc1ccc(-c2nc(CN3C(=O)CN=C(c4ccccc4Cl)c4cc(Cl)ccc43)c(C)o2)cc1OC,-3,7,.,.,.
CN1CC(C(=O)c2ccccc2)C(c2ccccc2)C1 (centres undefined),-29,1,-14,3,35*
CC(C)N1CCN(c2ccc(O)cc2)CC1,-27,1,-11,10,15
CCCCn1c(O)c(C(C)=NCCc2c[nH]c3ccccc23)c(=O)[nH]c1=O,3,3,-2,0,-2
O=C(Nc1ccccc1)Oc1ccccc1,5,0,1,-2,-5
COc1ccc2c(c1OC)CN1CCc3cc4c(cc3C1C2)OCO4 (centres undefined),-22,0,-23,0,86*
COc1ccc(-c2nc(CN3C(=O)CN=C(c4ccccc4)c4ccccc43)c(C)o2)cc1OC,1,-2,.,.,.
CCCCOc1ccc(CCN)cc1Cl,3,3,-20,-6,42*
CCOc1ccccc1CN(CCc1ccc2c(c1)OCO2)Cc1ccc(CC)cc1,3,-2,.,.,.
CC(=O)N1CN2CN(C1)CN(C(C)=O)C2,34*,2,0,-1,-9
CN1C[C@H](CO)C=C2c3cccc4[nH]cc(c34)C[C@H]21,1,0,8,69*,-9
O=C(COC(=O)Cc1ccccc1)Nc1nnc(-c2ccccc2)o1,-11,0,-66,2,31*
O=c1cc(CN2CC=C(c3ccccc3)CC2)c2c(ccc3ccccc32)o1,-5,20,-13,1,-1
Cc1cccc(-c2nc(CN3C(=O)CN=C(c4ccccc4)c4ccccc43)c(C)o2)c1,-10,0,.,.,.
COc1ccc2c(c1)C1OCCNC1CC2 (centres undefined),.,.,-11,1,.
SMILES,D2 PAM-1,D2 ag-1,D2 PAM-2,D2 ag-2,D2 antagonist
CCCN1CCc2cccc3c2[C@H]1Cc1ccc(O)c(O)c1-3,.,.,136*,121*,.
CCCCC1(CCCC)C(=O)NC(=Nc2cccc(C)c2)NC1=O,14,0,-14,-3,-17
COC(=O)c1cncn1C(C)c1ccccc1 (centres undefined),-2,-1,-4,-3,20
CC(=O)N1CCC2(CC1)CC(=O)c1cc(OCC(=O)N3CCN(C)CC3)ccc1O2,-3,0,-5,-1,-4
Nc1c(Br)cc2c3c(cccc13)-c1ccccc1-2,.,.,60*,7,.
COc1ccccc1CN1CCN(C(=O)COc2ccccc2)CC1,-12,-1,-37,-2,33*
CCOC(=O)c1c(N)n(Cc2ccco2)c2nc3ccccc3nc12,-13,11,-10,-8,30*
COc1ccc2c(c1)CC1(CN2C)C(=O)NC(=O)N(CCc2ccccc2)C1=O (centres undefined),7,0,12,2,-32
C[C@@H]1C(=O)O[C@@H]2[C@H](O)C34[C@@H]5OC(=O)C3(O[C@H]3OC(=O)[C@H](O)C34[C@H](C(C)(C)C)[C@H]5O)[C@@]12O (some centres undefined),-6,0,-8,-2,37*
Cc1ccsc1C(=O)C1CCCN(Cc2cccc(-n3cccn3)c2)C1 (centres undefined),14,0,-7,-5,-9
Cc1ccccc1Cn1cccc(C(=O)Nc2cc(Cl)ccc2C#N)c1=O,-12,.,.,.,.
CCC(C)C(NC(=O)CCCNC(=O)CCC(=O)OC1O[C@H]2OC3(C)CC[C@H]4[C@H](C)CCC(C1C)C24OO3)C(=O)O (some centres undefined),16,0,.,.,18
Cc1ccccc1CN1C(=O)C(C)N=C(c2ccccc2)c2ccccc21 (centres undefined),1,1,.,.,.
C1=C(c2c[nH]c3ccccc23)CCN(Cc2ccccc2)C1,-21,0,6,-19,70*
CCOc1ccc(NC(=O)c2c(O)[nH]c(=O)[nH]c2=O)cc1,.,.,11,2,.
CCCCc1nc2ccccc2c(=O)n1-c1cccc(OC)c1,10,-2,.,.,.
Cc1c(Cl)cccc1NC(=O)CN1C(=O)C(C)N=C(c2ccccc2)c2ccccc21 (centres undefined),18,0,.,.,.
COCCOC(=O)c1c(N)n(Cc2ccccc2)c2nc3ccccc3nc12,0,-2,13,-2,36*
CC(=O)N1CCC2(CC1)CC(=O)c1cc(OCC(=O)N3CCC4(CC3)OCCO4)ccc1O2,31*,0,2,2,0
CN1CSC(=S)N(C)C1,7,0,-2,-6,42*
O=C1N(c2nncs2)CCN1[N+](=O)[O-],12,0,69*,4,-4
Cc1cccc(NC2=NCCCS2)c1C,-10,0,-6,2,38*
C=CCn1c(O)c(C(CC)=NC2CC2)c(=O)[nH]c1=O,-12,0,11,0,39*
C[C@H]1CCC[C@H](O)CCCCCc2cc(O)cc(O)c2C(=O)O1,7,1,2,-3,32*
CCOc1ccc2nc(NC(=O)c3cccn(Cc4ccccc4)c3=O)sc2c1,3,1,.,.,.
Cc1cc(C)cc(N2C(=O)NC(=O)/C(=C\c3cccn3-c3ccc(Cl)cc3)C2=O)c1,9,0,-7,1,38*
O=C(NC(Oc1ccccc1)C(Cl)(Cl)Cl)c1ccccc1 (centres undefined),-4,-1,-4,-1,16

# Screening data as filed in PubChem.
